Test results reported in PubChem BioAssay AID585 (National Center for Advancing Translational Sciences (NCATS), 2007).
The whole screen tested about 71,000 compounds, of which about 1,300 (1.8%) were called active. Calls follow the shape of the full dose curve. The list comes from a sample in which actives are over-represented; it also holds similar structures and randomly drawn compounds. A call without a number means that no potency is given here.

These compounds were tested against Beta-lactamase (Escherichia coli (strain K12)) (UniProt P00811) (assay: Promiscuous and Specific Inhibitors of AmpC Beta-Lactamase (assay without detergent)). Conditions: AmpC nitrocefin hydrolysis, absorbance 480 nm, no detergent; series mostly up to 28.7 µM.
Beta-lactamase (Escherichia coli (strain K12)), sequence (P00811 whole entry, looked up): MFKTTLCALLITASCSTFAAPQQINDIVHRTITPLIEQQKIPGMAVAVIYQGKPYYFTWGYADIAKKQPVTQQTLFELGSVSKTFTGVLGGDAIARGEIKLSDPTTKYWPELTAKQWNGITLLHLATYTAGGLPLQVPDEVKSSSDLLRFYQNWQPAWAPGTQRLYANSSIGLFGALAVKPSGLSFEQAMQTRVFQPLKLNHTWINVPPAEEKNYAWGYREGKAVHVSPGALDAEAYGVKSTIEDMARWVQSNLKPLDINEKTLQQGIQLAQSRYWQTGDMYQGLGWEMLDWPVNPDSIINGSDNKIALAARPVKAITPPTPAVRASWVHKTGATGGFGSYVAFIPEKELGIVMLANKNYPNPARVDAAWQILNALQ
Summary of the method: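 AmpC, 20 mM phosphate pH 7.0; 15 min cpd preinc, RT; start with nitrocefin (800 uM stock); A480 kinetic read, 20 s intervals, 4 min. No-enzyme wells = negative control.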
Potency is read from the fitted curve at half-maximal effect.

SMILES | Potency
Cc1cccc(CSc2nnc(Cn3c(=O)sc4ccccc43)n2C)c1 | inactive
Cc1cc(NS(=O)(=O)c2ccccc2)no1 | 3.98 µM [single pt active] (active)
CC1(C)SC2c3ccccc3C(=O)N2[C@@H]1C(=O)NCc1ccco1 (stereo partly drawn) | inactive
COC(=O)N1CCC2(CCCN(Cc3ccccc3OC)C2)CC1 | inactive
Cn1c(C(=O)N2CCC(C(N)=O)CC2)cc2c(=O)n(C)c3ccccc3c21 | inactive
CNC(=O)NCCN1CCCC1=O | inactive
O=C(CN1C(=O)COc2ccccc21)NCCN1CCc2ccccc2C1 | inactive
O=C(c1ccco1)N1CCN(C(=O)C2CC(c3ccc(F)cc3)=NO2)CC1 (stereo not drawn) | 3.98 µM [single pt active] (active)
Cc1ccnc(SCCn2c(N(C)Cc3ccccc3)nc3c2c(=O)n(C)c(=O)n3C)n1 | inactive
Cc1ccc(-c2nc(CS(=O)CC(=O)N3CCN(c4ncccn4)CC3)c(C)o2)cc1 (stereo not drawn) | inactive
CNC(=O)CSc1nnnn1-c1ccc(C)cc1C | inactive
COc1ccc2[nH]cc(CCNc3nc(-c4cccc(NS(C)(=O)=O)c4)nc4ccccc34)c2c1 | inactive
C=CCn1c(C)cc(C(=O)CN2C(=O)c3ccccc3C2=O)c1C | inactive
COc1cccc2c(=O)n(CC(=O)N3CCCCCC3)ccc12 | inactive
CC1CCCC(C)N1CCCNC(=O)c1cc2c(=O)n(C)c3ccccc3c2n1C (stereo not drawn) | 3.16 µM [single pt active] (active)
CCCS(=O)(=O)N1CCCC(C(=O)NCc2ccco2)C1 (stereo not drawn) | inactive
CCOC(=O)c1c(NC(=O)CCC(=O)NCc2ccco2)sc2c1CCCC2 | inactive
CCOC(=O)c1cnc2sccn2c1=O | inactive
COc1ccc2oc(C)c(NC(C)=O)c2c1 | inactive
Cc1ccc(NC(=O)C2CCCN(S(=O)(=O)c3c(C)noc3C)C2)c(C)c1 (stereo not drawn) | inactive
CCOc1ccccc1NC(=O)C1CCC(CNc2c(N3CCOCC3)c(=O)c2=O)CC1 (stereo not drawn) | 3.98 µM [single pt active] (active)
CC1(C)S[C@@H]2[C@@H](NC(=O)[C@@H](N)c3ccccc3)C(=O)N2[C@H]1C(=O)O | 0.0501 µM (active)

SMILES | Potency
O=C(O)c1c(Br)c(Br)c(Br)c(Br)c1C1c2ccc(O)cc2Oc2cc(O)ccc21 | 0.158 µM (active)
COC(=O)C1=C(C)Nc2ncnn2C1c1ccco1 (stereo not drawn) | inactive
COC(=O)c1ccc(C(NC(=O)OCc2ccccc2)/C(C)=C/[C@@H](C)C(=O)NCc2cc(C)on2)cc1 (stereo partly drawn) | inactive
CCOc1ccc(NC(=O)CCC(=O)n2nc(C)cc2C)cc1 | inactive
O=S(=O)(Nc1ccccn1)c1ccc(Oc2ccccc2)cc1 | inactive
O=C(CCCn1c(=O)[nH]c2cc(Cl)ccc2c1=O)NCCN1CCN(c2ccccc2)CC1 | inactive
O=c1cc(Cn2nnc(-c3ccc(Cl)cc3)n2)nc2sccn12 | inactive
COc1ccc(Cc2nnc(NS(=O)(=O)Cc3ccccc3)s2)cc1 | inactive
CNC(=O)CN1C(=O)c2ccccc2S1(=O)=O | 3.98 µM [single pt active] (active)
C=CCNc1nnc(SCC(=O)N2CCCCC2)c2ccccc12 | inactive
COc1ccc(C(CNC(=O)c2cccnc2SC)N2CCOCC2)cc1 (stereo not drawn) | inactive
O=C(NCc1cccnc1)c1ccc(CS(=O)(=O)c2ccc(Br)cc2)o1 | 3.16 µM (active)
CCn1nnc(NC(=O)c2c(OC)cccc2OC)n1 | inactive
COc1ccc(-c2nc(CS(=O)CC(=O)NCc3ccccn3)c(C)o2)cc1 (stereo not drawn) | 1.26 µM [single pt active] (active)
Cc1ccc(SCc2cc(=O)[nH]c(N3CCCCC3)n2)cc1 | inactive
CC(=O)c1c(O)c(C)c(O)c(Cc2c(O)c3c(c(C(=O)/C=C\c4ccccc4)c2O)OC(C)(C)C=C3)c1O | 12.6 µM (active)
COc1ccc2oc(=O)c(C(=O)N3CCN(c4ccccc4F)CC3)cc2c1 | inactive
CC1=CC(=O)C2=C(C)C[C@H](O)[C@@H]3[C@@H](OC(=O)[C@H]3C)[C@H]12 | inactive
O=C(Oc1ccc(-c2nc(-c3ccccn3)no2)cc1)c1ccccc1 | inactive
CCOC(=O)N1CCN(C(=O)CSc2ccc(Cl)cc2)CC1 | inactive
O=CN1CCN(C2CC(=O)N(c3ccc4c(c3)OCO4)C2=O)CC1 (stereo not drawn) | inactive
